The text below walks through data of publication PMC12136788.

Substitutions are numbered along the chain they refer to. In all, about 24,000 sequences were measured (“enrichment r”: median about 0.99, highest 2% from about 3.7 on). The list comes from a sample in which the highest values are over-represented; it also holds similar and randomly drawn sequences.

T1: UNK ZnF1-3 (human, UniProt Q9C0B0 31-174)
T1 sequence: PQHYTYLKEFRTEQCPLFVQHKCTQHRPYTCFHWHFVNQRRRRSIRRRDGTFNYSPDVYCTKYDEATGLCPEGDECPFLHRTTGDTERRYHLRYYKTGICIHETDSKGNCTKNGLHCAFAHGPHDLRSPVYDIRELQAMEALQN

B1: chr17:56552419:56552420:-_ENSMUSG00000013236_ENSMUST00000086828|mus_mus|mus_mus_mus_hu_False|48_98 (ssRNA)
RNA: GGGAGUUCUACAGUCCGACGAUCAAAAAAUACACUAUAAAAAAAAAAUGAAAUGUCACGGGAUACAGUUACACUGAGAGUUUUAAAAAAAAAUAAGAUUCUGGUCCCAGCCCAGUGUCCCCAGGCUGCAGAGCGGGGAGGAGCCAACAGAGGAUUGAGCAUCA
B2: chr17:56552419:56552420:-_ENSMUSG00000013236_ENSMUST00000086828|mus_mus|mus_mus_mus_hu_False|48_58 (ssRNA)
RNA: B1 RNA with A38U, A39U, G77C, G79C, U81A
B3: chr17:56552419:56552420:-_ENSMUSG00000013236_ENSMUST00000086828|mus_mus|mus_mus_mus_hu_False|1_48 (ssRNA)
RNA: B1 RNA with A38U, A39U, A138C, G139A, C143G
B4: chr17:56552419:56552420:-_ENSMUSG00000013236_ENSMUST00000086828|mus_mus|mus_mus_mus_hu_False|48_48 (ssRNA)
RNA: B1 RNA with A38U, A39U
B5: 35626089_35772405_348_CDS_ENSG00000108100_ENST00000265375|human|control|control (ssRNA)
RNA: GGGAGUUCUACAGUCCGACGAUCGUCCGUCUGAGAUUUACUGAGGAAUAUUGUGCUGGCCCGAGGAUGAUCUGAAGGAUUGAAUUCCAUGUUCAAAUCGUCUAUGUUCUCCCGGUCGCUGAUGUGCUGCAGGUUGCAGCCCGUCAACAGAGGAUUGAGCAUCA
B6: chr2:216981417:216981418:+_ENSG00000079246_ENST00000392132|hu_hu|hu_hu_hu_mus_True|18_98 (ssRNA)
RNA: GGGAGUUCUACAGUCCGACGAUCCUGAUACUGGUCCCCACCAGAAAGGGCAUUAUCAGUGCCAUCUGUGCCAUAGAGGACUAACGCAAUCUCAUCUUUGCUCUCCGAAAAUACCUGUCGCUGUACAAACAUAGUCAUCACUUUCAACAGAGGAUUGAGCAUCA
B7: chr11:48616917:48616918:+_ENSMUSG00000020372_ENSMUST00000020640|mus_mus|FALSE|FALSE (ssRNA)
RNA: GGGAGUUCUACAGUCCGACGAUCGACGAUGAUAGGGUUGCUGCUGUUCGGGGAGAAGCGGACACAAGACACCCAUUCUGAAUGACUCUCAUCCUGGACCGUGUACUUGCAGACACCCAGAGUAUUCCAUAACUUUAUGGUCUUCAACAGAGGAUUGAGCAUCA
B8: chr15:81680702:81680703:-_ENSMUSG00000048546_ENSMUST00000050467|mus_mus|motif|central (ssRNA)
RNA: GGGAGUUCUACAGUCCGACGAUCGAGAGAGAGUUGAGGCUAGGGCCAGACUUAUUUGGGUGGCAGGCCCUGAGAAGACAGCGGGGUUGGGGGUUGUGGACACGGGGGUGGAGGGUGGGGGGGUGUCAGCCUCUCCCUGUUUCACAACAGAGGAUUGAGCAUCA
B9: 23240013_23240133_1240_CDS_ENSG00000136243_ENST00000258742|human|control|control (ssRNA)
RNA: GGGAGUUCUACAGUCCGACGAUCACUACCAAAACCAGCCACAGAACUGCCACCUCCAAAGGCUGGGGCCACUGGAGCUCUGACAGGACCUGUUGCCAAGGAAGCUGGAAGUCCUGAAAAUCCAGGUGAUCCAAAACUGGAAGCCAACAGAGGAUUGAGCAUCA
B10: chr8:73282188:73282189:+_ENSMUSG00000031840_ENSMUST00000034301|mus_hu|FALSE|FALSE (ssRNA)
RNA: GGGAGUUCUACAGUCCGACGAUCUAGGGUGUCAUCUGGCCCCUCUUCACAACUGACAACUGUGGAUGGGGGUGAAUUUUAAAAAAAGGCGGGGGGGGGGGGUUCAGGAGGGUGAGCGGUGAGUUCACGGGGCCACGAGACACCCAACAGAGGAUUGAGCAUCA
B11: chr6:43255143:43255144:+_ENSG00000146216_ENST00000259750|hu_mus|FALSE|FALSE (ssRNA)
RNA: GGGAGUUCUACAGUCCGACGAUCUCCUAGGCCUCCCCUUCUUUCAAUCUCCAAACCUGGGUGUUGUUGGUCCUACGGCAGAAGGGAGACUGAGGGGGGCACCUACACUCACAGUUAGGUUGGUGGCAAGGGGCAGGCCCAGGGCAACAGAGGAUUGAGCAUCA
B12: chrX:71549400:71549401:+_ENSMUSG00000019087_ENSMUST00000019231|mus_hu|mus_mus_mus_hu_False|28_68 (ssRNA)
RNA: GGGAGUUCUACAGUCCGACGAUCGCAGUAGGAAGAGGGAAGCUCUUCAGUCCAGUGCGCUGCAGGGAGAAACAUGAACAACACGGACACCGUCCCACCCUCAACCCUCUCAGGUGUACAGGGUCACACAAUCUGGGUCAAAGACAACAGAGGAUUGAGCAUCA
B13: 34053828_34053948_230_3pUTR_ENSMUSG00000051390_ENSMUST00000053429|mouse|control|control (ssRNA)
RNA: GGGAGUUCUACAGUCCGACGAUCUGGUCACCUCAGGGAAGGACACGUGUACCACUGCAGCUGCCGGCAGAGGCAGUGGCGGUGGAGCCAGUGACAGAGGCAGUGGGAGUGUGGCCCCACUGGGUGACAGAGCAGACGGCUCCACAACAGAGGAUUGAGCAUCA
B14: chr14:67424093:67424094:-_ENSMUSG00000022048_ENSMUST00000022629|mus_hu|motif|central (ssRNA)
RNA: GGGAGUUCUACAGUCCGACGAUCGAGAGACGGGGUGUGGGGCCCCAAGGGGGACCCCAUGAACUGGCUGCUCCACAGUAACGGUCACAGGCUCUUAAAAAAAAAAACAAAAAAAAAAAAAGGAAGGAAGAAAGAAGUCUCAGACAACAGAGGAUUGAGCAUCA
B15: chr14:66974463:66974464:+_ENSMUSG00000022044_ENSMUST00000074523|mus_hu|mus_mus_mus_hu_False|88_88 (ssRNA)
RNA: GGGAGUUCUACAGUCCGACGAUCUUGUAGGACGACUUAUUCAGGGGAUCAGACAAGAAGCAGGAGCAGAACAAGGACACCAGCGGGAGCUCCUUCAUCUUCUCUUUGUAGGCAGCAAGGGUCAUGUUUCUGGGAUCUGGUGGCCAACAGAGGAUUGAGCAUCA
B16: chr14:67424093:67424094:-_ENSMUSG00000022048_ENSMUST00000022629|mus_hu|FALSE|FALSE (ssRNA)
RNA: B14 RNA with G82U, G83A
B17: chr7:143080189:143080190:+_ENSG00000159840_ENST00000392910|hu_hu|FALSE|FALSE (ssRNA)
RNA: GGGAGUUCUACAGUCCGACGAUCUGGGGCUCCAGGACUGAACUUGGAAGCCACAGGAGUAAACUUAGGAGUCACUGGAGAAAACUUAGGGGCUGGAGCCGGAGAUGAGGCUGGGGGCCCUCGGGGCUGGGUGUUAGCCAAAGACAACAGAGGAUUGAGCAUCA
B18: 157127611_157127731_2631_3pUTR_ENSMUSG00000026469_ENSMUST00000027741|mouse|control|control (ssRNA)
RNA: GGGAGUUCUACAGUCCGACGAUCAUUAAAAGUAGCUUUGUGGAGGAGGUGCUGCUCCAAGCUGCACUUUCCCUGCAAGUGCUGCCAGUGUCUCUGCACUGGCUAUGAAGGAAGGGAAAAACUCUCCAUAGAAACUGACAGAAACAACAGAGGAUUGAGCAUCA
B19: chr22:32879901:32879902:+_ENSG00000100225_ENST00000397426|hu_mus|hu_hu_hu_mus_False|78_78 (ssRNA)
RNA: GGGAGUUCUACAGUCCGACGAUCCUCUUCCAUACUCAUGGCAUCCUGAAUUGACUCAGCUUCAAAAUUUUGACUAGGCCCUUCCAUACUGUCAUCAGUCCAGGCAUCAAAUGGGGUGGCCUGUCCUUGGGAUGAAUCAGUCCCCAACAGAGGAUUGAGCAUCA

The experiment addresses T1, UNK ZnF1-3. As to the kind of experiment: nsRBNS (natural sequence RNA bind-n-seq); RBNS binding buffer (assumed for nsRBNS): 25 mM Tris pH 7.5, 150 mM KCl, 3 mM MgCl2, 0.01% Triton X-100, 500 ug/ml BSA, 20 U/ml SUPERase-In, 4 C; UNK is unkempt and MSI1 is Musashi-1; names of the RNAs are library labels; protein concentration not given here; high values mean tight binding.
On to B1, for which the binding signal was determined as 11.1 enrichment R.

B2 showed a binding signal of 8.56 enrichment R.

B3 showed a binding signal of 3.79 enrichment R.

In the case of B4, the binding signal came to 7.18 enrichment R.

B5 displayed a binding signal of 0.777 enrichment R.

Turning to B6, the binding signal came to 1.16 enrichment R.

B7 yielded a binding signal of 0.907 enrichment R.

With B8, the binding signal came to 4.46 enrichment R.

The molecule B9 had a binding signal of 1.23 enrichment R.

Molecule B10 returned a binding signal of 4.04 enrichment R.

B11 displayed a binding signal of 0.766 enrichment R.

With B12, the binding signal amounted to 1.64 enrichment R.

For the molecule B13, the binding signal turned out to be 0.895 enrichment R.

As to B14, the binding signal stood at 7.78 enrichment R.

Regarding B15, the binding signal worked out at 2 enrichment R.

On to B16, for which the binding signal was found to be 20.5 enrichment R.

B17 came in with a binding signal of 1.45 enrichment R.

Regarding B18, the binding signal came to 0.603 enrichment R.

B19 had a binding signal of 1.23 enrichment R.
